From the supplement of paper PMC6555819

What follows are sequences tested on PXR:RXRa (NR concentration 270 nM, RXRa partner concentration 90 nM) (assay: PBM binding z-score (relative to random genomic background probes); higher = stronger binding; sequences stand for … in GC…GCGATTGACAGCGTAGAATGAAGG).
Summary of the method: (§1)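 The probes on custom Agilent 4×180K protein-binding microarrays were double-stranded, with 34-nt variable regions bearing direct-repeat seeds, single-nucleotide variants, half-site ablations and random human genomic background sequences. Incubation lasted 1 h with ligand-free nuclear receptor dimers in PBS pH 7.4, 2% milk, 0.02% Triton X-100, 1 mM DTT, 0.2 mg/mL BSA and 0.4 mg/ml salmon testes DNA. Antibodies against each partner (one per run) detected bound dimers, and fluorescence scans were regression-normalized. Binding z-scores take the random background probes as reference.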

Compared with CGTCCAAGGTCAAAGGGCAGTGAAGAGATGACGG, CCGACTGGGGCAGAAAGGTTACCAGACCATCCGG is lower in PBM binding z-score: 4.98 for the first, 0.737 for the second.

Going from AGTCAAAGTTCATCTCGGTAACGTAAGATATGCT to TATACAGGGTCAAAGGCCAGAGTACGAATGTCGA, the PBM binding z-score falls from 4.97 to 4.55.

Going from AGAACGAGGGCAATGACTTGATAGCACGGGTGGC to GGAGCGAGGGCAAGTTGATAGCAGAGTTTGATGG, the PBM binding z-score rises from 0.345 to 0.533.

First: TCTTATAGATCAGCAGGTTAAGAAAGCTGGCCAA
Second: GCTGCTAGGTGAACTGATGGTCAGCTAAAGCTCG
The PBM binding z-score of the first is higher: 0.161 for the first, -0.0218 for the second.

Going from AGAATGACGTTACCAAAGATCAGGGAAACGCTTG to ATACAAAGGTGATCGTGAGGTCGTTGATACTAAC, the PBM binding z-score rises from -0.527 to 4.07.

First: GCGTATAGGTAATACAAGGTGAAAGTCCGATTGT
Second: TCTAGCAGGCCAGAAGGTCACTCAAGAGGTACGG
The PBM binding z-score of the first is lower: 0.699 for the first, 2.79 for the second.

Going from CCTTACGGGTCACTCCAGGTTATAGCGTCGGAGT to ATCTCTAGGTAACAAGTGCAGTGAAAGAGAGGAC, the PBM binding z-score falls from 5.1 to 0.133.

Going from GATACAGGGTCTGCTAGAGGCCAGAGTATGGAAA to TGTGCTAGGTCAACGATGGTCAGCTAATCTGCTA, the PBM binding z-score rises from -0.54 to 1.4.

Compared with ATCTCTAGGGAACCAAGTTCAGTGAATGCCGAAC, TCTATTAGTTGAAGGGCAACCAACGAGTCCGTTT is lower in PBM binding z-score: 1.24 for the first, 0.786 for the second.

Going from CGAACTAGGTCAGAACAGGACAGTAAAGGATGAT to CCAGACAGCTGAGAAGGTAACTCAGCCTCGATTA, the PBM binding z-score falls from 1.02 to -0.733.

Going from TAGCCCAGGTCATGCGGGCCAGTATAGTGTCGGC to CGAACGAGGGCAGGAGTTGATAGCAAATGCCGAT, the PBM binding z-score falls from 2.52 to -0.216.

Compared with TCAGACAGGTGAAGGTAACTAAGGTACGCAGTCG, TCTAGCAGGCCAGAGGGTCACACAAGAGGTACGG is higher in PBM binding z-score: 0.646 for the first, 2.37 for the second.

Going from CCTACTGGGCCATTCAGATGTCATTGATCATATG to TCTGCTAGATCAGTTGGTCAGCTAACGAGCTGCC, the PBM binding z-score falls from -0.564 to -0.872.

Going from TATACAGGGACAAAGGCCAGAGTACGAATGTCGA to ATCTCTAGGTAAAGTTCAGGGAAAGATCGATAGA, the PBM binding z-score rises from 0.0293 to 2.17.

Going from AGAATGAGGTTACCAAAGATCAGGGACACGCTTG to TCTAGTAGTTGATTAGGGCAACCGAAACAGCGGA, the PBM binding z-score falls from 1.29 to 0.0313.

First: TCGAGTAGGATACCAATGGGGCATTCAGCTTTCT
Second: GCTGCTAGGTCAACTGATGATCAGCTAAAGCTCG
The PBM binding z-score of the first is lower: -0.677 for the first, 1.34 for the second.

First: GCGACTGGGGCATCAGCCGGTTACCATAACTTAA
Second: TCATATAGGTAAATGCTAGGTGAGAGTCCGATCT
The PBM binding z-score of the first is lower: -0.89 for the first, 0.187 for the second.

First: CGAACTAGGTCATTGTCAGGACAGTGAATAGTAA
Second: CGTCAAAGTTCATCTAAGGTAACGTAAAGCACGC
The PBM binding z-score of the first is lower: 1.84 for the first, 5.51 for the second.

Going from AATAGAGGGTCATCGTAGGCCAGAGTACGCACAG to TCGGGTAGGTTAGTCGGGGCATTCAGCCAACATA, the PBM binding z-score falls from 4.34 to 0.737.

Compared with CCTAGCAGGCCAGGGTAACTCAAGCATTTCGCTT, TCTGCTAGGTCAGTTGGTGAGCTAACGAGCTGCC is higher in PBM binding z-score: -0.679 for the first, -0.0879 for the second.

These sequences were tested on PXR homodimer (NR concentration 270 nM) in the same assay as above.
Summary of the method: as §1

Compared with CGTCCAAGGTCAAAGGGCAGTGAAGAGATGACGG, CCGACTGGGGCAGAAAGGTTACCAGACCATCCGG is lower in PBM binding z-score: 1.24 for the first, -0.356 for the second.

Compared with AGTCAAAGTTCATCTCGGTAACGTAAGATATGCT, TATACAGGGTCAAAGGCCAGAGTACGAATGTCGA is lower in PBM binding z-score: 4.44 for the first, 0.583 for the second.

Going from AGAACGAGGGCAATGACTTGATAGCACGGGTGGC to GGAGCGAGGGCAAGTTGATAGCAGAGTTTGATGG, the PBM binding z-score rises from 0.000958 to 0.345.

First: TCTTATAGATCAGCAGGTTAAGAAAGCTGGCCAA
Second: GCTGCTAGGTGAACTGATGGTCAGCTAAAGCTCG
The PBM binding z-score of the first is higher: -0.509 for the first, -0.684 for the second.

Compared with AGAATGACGTTACCAAAGATCAGGGAAACGCTTG, ATACAAAGGTGATCGTGAGGTCGTTGATACTAAC is higher in PBM binding z-score: -0.0125 for the first, 1.38 for the second.

Going from GCGTATAGGTAATACAAGGTGAAAGTCCGATTGT to TCTAGCAGGCCAGAAGGTCACTCAAGAGGTACGG, the PBM binding z-score rises from -0.0902 to -0.00251.

Going from CCTTACGGGTCACTCCAGGTTATAGCGTCGGAGT to ATCTCTAGGTAACAAGTGCAGTGAAAGAGAGGAC, the PBM binding z-score falls from 0.516 to 0.353.

Going from GATACAGGGTCTGCTAGAGGCCAGAGTATGGAAA to TGTGCTAGGTCAACGATGGTCAGCTAATCTGCTA, the PBM binding z-score rises from -0.558 to -0.379.

Compared with ATCTCTAGGGAACCAAGTTCAGTGAATGCCGAAC, TCTATTAGTTGAAGGGCAACCAACGAGTCCGTTT is lower in PBM binding z-score: 1.73 for the first, 0.837 for the second.

Going from CGAACTAGGTCAGAACAGGACAGTAAAGGATGAT to CCAGACAGCTGAGAAGGTAACTCAGCCTCGATTA, the PBM binding z-score falls from 0.0829 to 0.0352.

Going from TAGCCCAGGTCATGCGGGCCAGTATAGTGTCGGC to CGAACGAGGGCAGGAGTTGATAGCAAATGCCGAT, the PBM binding z-score falls from 0.093 to -0.229.

Going from TCAGACAGGTGAAGGTAACTAAGGTACGCAGTCG to TCTAGCAGGCCAGAGGGTCACACAAGAGGTACGG, the PBM binding z-score falls from 0.152 to -0.42.

Going from CCTACTGGGCCATTCAGATGTCATTGATCATATG to TCTGCTAGATCAGTTGGTCAGCTAACGAGCTGCC, the PBM binding z-score falls from -0.799 to -1.07.

Compared with TATACAGGGACAAAGGCCAGAGTACGAATGTCGA, ATCTCTAGGTAAAGTTCAGGGAAAGATCGATAGA is higher in PBM binding z-score: 0.479 for the first, 1.99 for the second.

Compared with AGAATGAGGTTACCAAAGATCAGGGACACGCTTG, TCTAGTAGTTGATTAGGGCAACCGAAACAGCGGA is lower in PBM binding z-score: 0.182 for the first, -0.395 for the second.

Compared with TCGAGTAGGATACCAATGGGGCATTCAGCTTTCT, GCTGCTAGGTCAACTGATGATCAGCTAAAGCTCG is higher in PBM binding z-score: -0.988 for the first, -0.82 for the second.

Going from GCGACTGGGGCATCAGCCGGTTACCATAACTTAA to TCATATAGGTAAATGCTAGGTGAGAGTCCGATCT, the PBM binding z-score rises from -0.327 to 0.158.

Compared with CGAACTAGGTCATTGTCAGGACAGTGAATAGTAA, CGTCAAAGTTCATCTAAGGTAACGTAAAGCACGC is higher in PBM binding z-score: 0.47 for the first, 5.77 for the second.

First: AATAGAGGGTCATCGTAGGCCAGAGTACGCACAG
Second: TCGGGTAGGTTAGTCGGGGCATTCAGCCAACATA
The PBM binding z-score of the first is lower: 0.066 for the first, 0.967 for the second.

Going from CCTAGCAGGCCAGGGTAACTCAAGCATTTCGCTT to TCTGCTAGGTCAGTTGGTGAGCTAACGAGCTGCC, the PBM binding z-score falls from -0.762 to -1.19.
